RecA intein inh – inhibitors of M. tuberculosis RecA intein splicing. cell-free RecA intein splicing, fluorescence. inhibition, % (test concentration not listed). actives 0.75% (n = 290,000); in the data active = inhibition above about 30%;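 also: 0% = vehicle wells and 100% = reference inhibitor control wells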
Target sequence (P9WHJ3 whole entry, looked up): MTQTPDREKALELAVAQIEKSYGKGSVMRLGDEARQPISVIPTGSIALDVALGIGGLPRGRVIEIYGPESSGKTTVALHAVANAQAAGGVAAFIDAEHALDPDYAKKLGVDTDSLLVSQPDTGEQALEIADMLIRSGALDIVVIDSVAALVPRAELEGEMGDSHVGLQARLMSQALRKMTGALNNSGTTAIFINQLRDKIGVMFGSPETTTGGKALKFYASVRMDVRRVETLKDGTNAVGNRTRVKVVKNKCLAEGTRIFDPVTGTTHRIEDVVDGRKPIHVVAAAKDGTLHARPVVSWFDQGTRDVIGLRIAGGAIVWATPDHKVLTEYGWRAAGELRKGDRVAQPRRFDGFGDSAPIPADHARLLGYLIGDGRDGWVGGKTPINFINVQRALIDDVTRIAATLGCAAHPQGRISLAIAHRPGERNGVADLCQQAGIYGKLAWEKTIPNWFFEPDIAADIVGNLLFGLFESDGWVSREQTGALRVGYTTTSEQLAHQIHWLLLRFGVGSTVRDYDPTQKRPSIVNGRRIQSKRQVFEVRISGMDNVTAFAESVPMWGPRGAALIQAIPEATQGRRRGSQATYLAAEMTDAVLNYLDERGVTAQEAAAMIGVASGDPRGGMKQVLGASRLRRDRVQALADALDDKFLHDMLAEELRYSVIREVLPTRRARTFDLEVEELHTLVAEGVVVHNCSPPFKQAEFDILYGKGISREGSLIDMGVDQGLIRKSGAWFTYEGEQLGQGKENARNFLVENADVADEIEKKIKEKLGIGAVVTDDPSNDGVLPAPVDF
Mtb FBA inh – Mtb fructose-bisphosphate aldolase inhibition; actives 2.3% (n = 360,000); inhibition, % at 1 µM; purified M. tuberculosis FBA, fluorescence read-out; P9WQA3; in the data active = inhibition above about 27%;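 also: 0% = vehicle and 100% = reference inhibitor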
DUSP3 inh – blocks human VHR1 dual specificity phosphatase. recombinant VHR phosphatase, pNPP absorbance. P51452. actives 0.52% (n = 290,000). inhibition, % at 13.3 µM; in the data active = inhibition above about 50%
3CLpro inhibitor – SARS-CoV 3CLpro protease inhibition; inhibition, % at 6 µM; AID 1706; recombinant SARS-CoV 3CLpro, quenched FRET peptide cleavage; actives 0.14% (n = 290,000); in the data active = inhibition above about 12%
GDH-TPI counter-1 – GDH-TPI coupled enzyme inhibition counter-screen | inhibition, % at 4.8 µM | actives 1.2% (n = 360,000) | GDH-TPI coupled enzyme counterscreen, NADH absorbance | AID 588335;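 also: 0% = DMSO wells and 100% = wells lacking the enzyme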
CCHF vOTU inh – blocks the CCHF virus ovarian tumor domain protease. CCHFV vOTU protease, Pep-AMC fluorescence. actives 0.55% (n = 370,000). inhibition, % at 11.5 µM; also: 0% = vehicle wells with enzyme and 100% = no enzyme wells
Mtb FBA inh conf – Mtb FBA inhibition, confirmed; shares compounds with Mtb FBA inh; purified M. tuberculosis FBA, fluorescence read-out; inhibition, % at 1 µM; actives 78% (n = 5,600); in the data active = inhibition above about 27%;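 also: 0% = vehicle wells and 100% = reference inhibitor wells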
GDH-TPI counter-2 – inhibits GDH-TPI coupling enzymes, flagging Mtb FBA hits. shares compounds with Mtb FBA inh. inhibition, % at 1 µM. GDH-TPI coupled enzyme counterscreen, fluorescence. actives 81% (n = 5,600); in the data active = inhibition above about 10%
GDH-TPI dose – GDH-TPI dose response counter-screen for Mtb FBA. shares compounds with Mtb FBA inh. GDH-TPI coupled enzyme assay, fluorescence, artifact counterscreen. IC50, µM. actives 79% (n = 170); call rule not given here
* hit, by the source's call; nt = no result given; + = active, no number. A selection: hits, their analogues and other compounds. The true share with any hit is near 4.7%. Rule as the data show it, unless noted: active = inhibition above about 30%; inactive = the rest.

SMILES | RecA intein inh | Mtb FBA inh | DUSP3 inh | 3CLpro inhibitor | GDH-TPI counter-1 | CCHF vOTU inh | Mtb FBA inh conf | GDH-TPI counter-2 | others
C[C@]12c3[nH]c4cc(-c5ccco5)ccc4c3CCN1C(=O)[C@@H](CC(=O)NCc1ccco1)C[C@@H]2C(=O)N1CCOCC1 | nt | 30.6* | nt | nt | 7.3 | -26.7 | 173.8* | 148.0*
CN1CCN(c2ccc(NC(=O)c3ccc(-c4ccc(Br)cc4)o3)cc2)CC1 | 16.0 | -1.3 | 1.2 | -7.2 | 14.8 | 8.3 | nt | nt
O=C(CNC(=O)c1ccc(Cl)c([N+](=O)[O-])c1)NCC1CCCO1 (stereo unspecified) | -3.3 | -0.1 | -19.2 | -1.4 | -3.0 | -0.4 | nt | nt
C[C@H](O)[C@@H]1C(=O)N2CCc3c([nH]c4ccccc34)[C@@H]2C[C@@H]1N(C)S(=O)(=O)c1ccccc1 | nt | 71.9* | nt | nt | 10.9 | -235.7 | + | +
COc1ccc(-c2c(C#N)c(N)nc3c2CCC3)cc1 | -0.8 | 52.6* | 41.8 | -2.5 | 1.9 | -37.0 | 136.2* | 93.5*
CCN1CCCC1Cn1cnc2c([nH]c3ccc(C)cc32)c1=O (stereo unspecified) | 0.6 | 37.2* | 1.8 | 0.1 | 19.6 | -24.6 | 59.5* | 37.3*
Cc1cccc2nc(-c3cccnc3)c(NCCC(C)C)n12 | 4.1 | 28.9* | 18.6 | 1.1 | 4.4 | -26.2 | + | +
COc1ccc(Cc2[nH]n3c(=O)cc(C)nc3c2-c2ccccc2)cc1 | 5.5 | 27.3* | 12.1 | 2.6 | 0.0 | -4.8 | 157.4* | 147.4*
Cc1ccc(-c2nc3ncccc3o2)cc1NC(=O)C(C)C | 1.3 | 55.4* | 20.4 | -4.8 | 11.4 | -1.1 | 18.3 | 8.7
CCOC(=O)[C@@]12CCCC=C1N(CCc1ccc(Cl)cc1)C(=O)[C@H]2CC(=O)NCc1cccs1 | nt | nt | nt | nt | nt | 3.7 | nt | nt
CCOC(=O)c1c(C)nc(C)c(C(=O)OCC)c1-c1ccccc1 | nt | -3.7 | 7.6 | 2.2 | -10.1 | nt | nt | nt
Cc1cc(OC(C)C(=O)NCc2ccncc2)c2c3c(c(=O)oc2c1)CCCC3 (stereo unspecified) | -0.8 | 70.8* | 7.1 | -3.0 | 10.3 | -18.5 | 177.9* | 154.5*
O=C(N/N=C/c1cccc2ccccc12)c1cc2ccccc2o1 | 1.3 | 1.1 | -3.8 | 1.3 | 16.5 | 3.0 | nt | nt
CCCC(=O)Nc1ccc(-c2nc3cc(C)ccc3o2)cc1 | -0.7 | 96.2* | 15.6 | -4.7 | 24.9 | -4.0 | 75.7* | 76.9*
COCCn1c(-c2ccc3ccccc3c2)nc2c1c(=O)[nH]c(=O)n2CC(C)C | -1.4 | 73.5* | 16.3 | 1.5 | -1.8 | 5.9 | 97.8* | 83.0*
COc1ccc(-c2cc(-c3ccccc3)c(C#N)c(SCC(=O)O)n2)cc1 | 3.9 | 46.8* | nt | nt | 16.9 | -1.8 | 19.1 | 10.0 | GDH-TPI dose=2.46*
COC(=O)c1ccc(COc2ccc3c(C)c(C)c(=O)oc3c2C)o1 | -1.5 | nt | 25.4 | -1.2 | nt | nt | nt | nt
Cc1ccccc1S(=O)Cc1ccc(C(=O)N2CCN(C3CCCCC3)CC2)o1 (stereo unspecified) | nt | 4.8 | nt | nt | 9.7 | -9.6 | nt | nt
CCOc1ccc(-n2cnc3scc(-c4ccc(OC)c(OC)c4)c3c2=O)cc1 | 0.4 | 27.7* | 11.1 | -3.0 | -3.7 | 13.4 | 29.8* | 20.7*
CCOc1ccccc1Oc1coc2cc(O)ccc2c1=O | -0.1 | 52.6* | 14.3 | 5.0 | 21.9 | -20.6 | 40.6* | 26.2*
CCOc1ccc(NC(=O)NCc2ccco2)cc1 | 1.3 | -3.4 | 30.9 | -2.7 | 2.9 | -0.1 | nt | nt
CN(C)Cc1c(O)ccc2c(-c3ccccc3)cc(=O)oc12 | -37.8 | 10.3 | 19.8 | 1.4 | 3.1 | -7.9 | nt | nt
CC(C)n1c(=O)c2ccccc2n1Cc1cn(-c2ccc(Cl)cc2)nn1 | nt | 55.8* | nt | nt | nt | -4.5 | 35.3* | 29.9*
C[C@H]1CN(S(=O)(=O)C(C)(C)C)[C@H](CCO)/C1=C\CCO | nt | nt | nt | nt | nt | 9.2 | nt | nt
COc1ccccc1Oc1coc2cc(O)ccc2c1=O | -5.9 | 30.6* | -7.1 | 2.8 | 23.9 | -37.3 | + | +
SMILES | RecA intein inh | Mtb FBA inh | DUSP3 inh | 3CLpro inhibitor | GDH-TPI counter-1 | CCHF vOTU inh | Mtb FBA inh conf | GDH-TPI counter-2 | others
Cc1ccc(-n2nc(C)c(NC(=O)COC(=O)c3ccccc3NCCO)c2C)cc1 | -7.6 | 67.6* | nt | nt | 15.8 | -89.4 | 79.6* | 64.8*
O=C(Nc1ccc([N+](=O)[O-])cc1)N1CCN(C(=O)C2CCCO2)CC1 (stereo unspecified) | 0.6 | -2.9 | 16.3 | 1.7 | 13.4 | 13.9 | nt | nt
CCNc1nc(Oc2ccc(C#N)cc2)cc(C(F)(F)F)n1 | 1.9 | 55.9* | 1.1 | -0.8 | 6.7 | -2.3 | 130.9* | 87.8*
CC1(C)Oc2ccc3ccc(=O)oc3c2C[C@H]1O | -3.2 | 88.2* | 7.3 | nt | 15.6 | -45.3 | 148.6* | 113.0*
CNC(=S)N/N=C/c1ccc(N(C)C)cc1 | -4.6 | 41.6* | 21.7 | 6.8 | 40.2* | -35.0 | + | +
CCN(CC)S(=O)(=O)c1ccc(N2CCN(S(=O)(=O)c3ccccc3)CC2)nc1 | -0.1 | 0.1 | 16.0 | -1.7 | 7.4 | 3.6 | nt | nt
C[C@@H]1ON(C)[C@H]2C[C@H]3c4[nH]c5cccc(-c6ccc7c(c6)OCO7)c5c4CCN3C(=O)[C@@H]12 | nt | nt | nt | nt | nt | 13.5 | nt | nt
CC(COc1ccc(OC(F)(F)F)cc1)CN1CCC(C(O)(c2ccccc2)c2ccccc2)CC1 (stereo unspecified) | nt | nt | nt | nt | nt | 22.6 | nt | nt
O=c1c2[nH]c3ccc(F)cc3c2ncn1CCC1=CCCCC1 | 1.0 | 4.0 | 0.9 | -3.3 | 6.5 | 13.5 | nt | nt
N#Cc1c(-c2ccccc2F)cc(-c2cccnc2)nc1N | 2.4 | 110.2* | 5.7 | 1.3 | 11.1 | -164.6 | -2.8 | -4.0
COCCNC(=S)N(CCO)Cc1cc2cc3c(cc2[nH]c1=O)OCO3 | 0.4 | 30.8* | nt | -6.4 | 22.4 | -33.8 | 121.9* | 91.9*
O=C(NN1C(=O)NC2(CCCCC2)C1=O)c1ccc(-c2ccc(Cl)cc2)o1 | nt | 34.7* | nt | nt | 8.4 | -15.0 | 157.3* | 123.6*
CCCCOc1ccc(C(=O)N2CCN(c3ccc(N4CCOCC4)nn3)CC2)cc1 | 0.1 | 30.2* | nt | nt | 5.2 | -44.1 | 6.5 | -6.2
O=C(CSCc1nc2scc(-c3cccs3)c2c(=O)[nH]1)Nc1ccccn1 | -1.6 | 33.9* | 24.0 | -0.8 | 7.1 | 11.2 | 0.5 | -4.7
CCCCCCCCN1C(=O)N(Cc2ccc(OC)cc2)S(=O)(=O)c2ccc(F)cc21 | nt | nt | nt | nt | nt | 2.5 | nt | nt
CN(CC(=O)NC1(C)CCS(=O)(=O)C1)S(=O)(=O)c1ccc(Cl)cc1 (stereo unspecified) | -2.4 | -0.6 | nt | nt | 4.5 | 0.4 | nt | nt

High-throughput results deposited in PubChem BioAssay by several laboratories.
